Measurements reported in PubChem BioAssay AID686978 (National Center for Advancing Translational Sciences (NCATS), 2013).
Out of some 420,000 compounds screened, about 64,000 (15%) were called active. Roughly 27% stayed inconclusive and do not appear here. Calls follow the shape of the dose curve; as a rule, active = well fitted inhibition curve with a large enough effect; inconclusive = small, poorly fitted or top-dose-only effect; inactive = flat fitted curve, though single readings scatter. Only a sample is shown. Peptide text beside a SMILES is read from it.

experiment: qHTS for Inhibitors of human tyrosyl-DNA phosphodiesterase 1 (TDP1): qHTS in cells in absence of CPT; details: DT40 Tdp1-/- hTDP1 cells, no CPT, ATP luminescence, 48 h; activity change, negative = growth inhibition: at 46.2 µM (top of the series); also: nearly all actives have a fitted effect of over 55% in size
In short: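 Compound effects on proliferation are scored in DT40 Tdp1-/-;hTDP1 cells in the absence of CPT. ATP levels (CellTiter-Glo luminescence) are recorded after a ≥48 hr, 37 °C incubation.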
% is scaled to controls: 0 for no effect and ±100 for the full control effect; potency is read from the fitted curve at half-maximal effect.

| SMILES | activity change, negative = growth inhibition | Potency |
| --- | --- | --- |
| O=C(c1cccs1)c1cn(CCOc2ccc(Cl)cc2)c2ccccc12 | – | 7.31 µM (active) |
| CC1CCN(C(=O)c2ccc3c(=O)n4c(nc3c2)CCCCC4)CC1 | 1.08% (inactive) | – |
| O=C(Nc1ccc(Cl)cc1)C1c2cccc[n+]2CC(=O)N1Cc1ccc2c(c1)OCO2 (stereo not drawn) | – | 1.03 µM (active) |
| COc1ccc(OC)c(CCNC(=O)CCCn2c(=O)c3cccn3c3cccnc32)c1 | – | 20.6 µM (active) |
| COC(=O)c1sc(NC(=O)c2csc3c2CCCC3)nc1C | – | 23.1 µM (active) |
| CCS(=O)(=O)N1CCC(n2c(C)nc3cccnc32)CC1 | -0.165% (inactive) | – |
| COC(=O)C(=Nc1ccccc1)/C(C(=O)C(=O)N(C)c1ccccc1)=C(\O)c1ccc(Cl)cc1 | -0.772% (inactive) | – |
| COc1ccc(Br)cc1/C=N/n1c(C)nnc1C | 5.28% (inactive) | – |
| O=P(O)(CP(=O)(c1ccccc1)c1ccccc1)c1ccccc1O | 5.16% (inactive) | – |
| CCS(=O)(=O)c1ccc2c(c1)N(S(=O)(=O)c1ccccc1)CC(C(=O)O)O2 (stereo not drawn) | -5.4% (inactive) | – |
| C=CCC(NCCCO)c1cccc(OC)c1OC (stereo not drawn) | -7.95% (inactive) | – |
| CC(=O)c1ccc(NC(=O)CCc2nnc3ccc(NCc4ccco4)nn23)cc1 | -26.2% (inactive) | – |
| CC(OC(=O)CNC(=O)c1ccc(Cl)c([N+](=O)[O-])c1)C(=O)NCc1ccco1 (stereo not drawn) | 0.37% (inactive) | – |
| Cc1nc2ccccc2n1C(=O)N1CCOCC1 | -2.07% (inactive) | – |
| CC[C@H](C)CCCCC(=O)N[C@@H](CCN)C(=O)N[C@H](C(=O)N[C@@H](CCN)C(=O)N[C@H]1CCNC(=O)[C@H]([C@@H](C)O)NC(=O)[C@H](CCN)NC(=O)[C@H](CCN)NC(=O)[C@H](CC(C)C)NC(=O)[C@@H](CC(C)C)NC(=O)[C@H](CCN)NC1=O)[C@@H](C)O (HELM PEPTIDE1{[CC[C@H](C)CCCCC(=O)[*:2]].[Dab].T.[Dab].[Dab].[Dab].[dL].L.[Dab].[Dab].T}$PEPTIDE1,PEPTIDE1,5:R3-11:R2$$$V2.0) | -2.38% (inactive) | – |
| O=C(NC1CC(=O)N(c2ccc(F)cc2)C1)C1CCCCC1 (stereo not drawn) | -0.378% (inactive) | – |
| Cc1ccc(-c2nc3c(cnn3-c3ccccc3)c(=O)o2)cc1 | -13.9% (inactive) | – |
| CS(=O)(=O)N1CCC[C@@]2(CCN(c3ccncc3)C2)C1 | 1.43% (inactive) | – |
| COc1cc2nc(C#Cc3nc4cc(OC)c(OC)cc4[nH]3)[nH]c2cc1OC | -2.38% (inactive) | – |
| COC(=O)[C@@]1(Cc2ccc(F)cc2)[C@H]2c3cc(C(=O)N(C)C)n(CCc4c[nH]c5ccc(OC)cc45)c3C[C@H]2CN1C(=O)c1ccccc1 | – | 23.1 µM (active) |
| CN=C1SC(C(=O)O)CC(=O)N1C (stereo not drawn) | 1.26% (inactive) | – |
| O=C(CCC(=O)N/N=C/c1ccc(Br)o1)N/N=C/c1ccc(Br)o1 | 1.16% (inactive) | – |
| COc1ccc(C(C#N)=C2C=CC(=NO)c3ccccc32)cc1 | – | 0.82 µM (active) |
| CCc1ccc(CNC(=O)c2cc3c(=O)n(CC)c4ccccc4c3s2)cc1 | – | 29.1 µM (active) |
| O=S1(=O)CCN(Cc2ccccc2)CC1 | 2.2% (inactive) | – |

| SMILES | activity change, negative = growth inhibition | Potency |
| --- | --- | --- |
| COc1ccc(CCNC(=O)c2ccc(CSCc3ccc(C)cc3)o2)cc1OC | – | 23.1 µM (active) |
| O=c1cc(CSc2ccc(Cl)cc2)nc(N2CCOCC2)[nH]1 | -8.75% (inactive) | – |
| CC(C)(C)Oc1ncc(Br)c(OC(C)(C)C)n1 | -2.08% (inactive) | – |
| CC(=O)Nc1ccc(NC(=O)c2ccc3c(c2)C(=O)N(c2ccccc2C)C3=O)cc1 | 5.82% (inactive) | – |
| CCNC(=O)CC1C(=O)N(c2ccc(F)cc2)C(=O)N1CCc1sccc1C (stereo not drawn) | -13.8% (inactive) | – |
| O=C(C[C@H]1CC[C@@H](NC(=O)c2ccncc2)[C@@H](CO)O1)NCC1CC1 | -1.98% (inactive) | – |
| Cc1ccnc(NC(=O)CCC(=O)N(CC(=O)NCc2ccccc2)Cc2ccco2)c1 | 9.59% (inactive) | – |
| CCCCc1cc2c(s1)CCCC/C2=N/O | -9.17% (inactive) | – |
| NC(=O)COC(=O)c1sc2cc(F)ccc2c1Cl | 14.2% (inactive) | – |
| CC1(C)Oc2ccc3ccc(=O)oc3c2/C(=N/O)C1=O | 8.39% (inactive) | – |
| C/C(=N/NS(=O)(=O)c1ccccc1)c1ccc(NC(=O)C(F)(F)F)cc1 | 17.1% (inactive) | – |
| O=C(c1cccs1)C1C(c2ccc(Br)cc2)NC(=S)NC1(O)C(F)(F)F (stereo not drawn) | -27.6% (inactive) | – |
| Cn1cnc(C(F)(F)F)c1-c1ccc([N+](=O)[O-])cc1 | -21.8% (inactive) | – |
| COC(OC)c1ccnc(SCc2ccccc2Cl)n1 | -29.6% (inactive) | – |
| Cc1ccc(-c2csc(C(C#N)=C(O)CN3CCN(C(=O)c4ccco4)CC3)n2)cc1 | -14% (inactive) | – |
| O=S(=O)(Cc1ccc(Cl)cc1Cl)c1ccc(Cl)cc1 | – | 1.03 µM (active) |
| Cc1ccc2nc(/C(C#N)=C\c3ccc(OC(=O)c4cccs4)cc3)[nH]c2c1 | – | 6.51 µM (active) |
| CCC(=O)Nc1nnc(S(=O)(=O)N(CC(C)C)c2ccccc2)s1 | -4.1% (inactive) | – |
| CSc1ccc(/C=N\NC(=O)CC(=O)NC(C)C)cc1 | -2.5% (inactive) | – |
| Cc1cc(C)n2nc(C(=O)OC(C)C(=O)c3cc(C)c(C)cc3C)nc2n1 (stereo not drawn) | -7.26% (inactive) | – |
| CC(C)CNC(=O)c1cc(-c2ccc(Br)cc2)on1 | -14.2% (inactive) | – |
| O=C(CS(=O)(=O)c1ccc(C(F)(F)F)cn1)NNC(=O)c1ccccc1 | -7.84% (inactive) | – |
| CC(=O)N/N=C/c1cc2c(cc1[N+](=O)[O-])OCO2 | -10.1% (inactive) | – |
| CCN(CC)CCNC(=O)CCCCCn1c(=O)[nH]c2cc(C(=O)OC)ccc2c1=O | -16.1% (inactive) | – |
| N#Cc1cc([N+](=O)[O-])ccc1NCC1CCCO1 (stereo not drawn) | -0.195% (inactive) | – |

| SMILES | activity change, negative = growth inhibition | Potency |
| --- | --- | --- |
| CC1(C)C2CCC13CS(=O)(=O)NC3C2 (stereo not drawn) | -2.28% (inactive) | – |
| COc1ccccc1OCCNC(=O)c1cc([N+](=O)[O-])cc([N+](=O)[O-])c1 | -0.0294% (inactive) | – |
| COC(=O)c1sccc1NN1C(=O)c2ccccc2C1=O | 8.57% (inactive) | – |
| C/C(=N/OC(=O)c1c(-c2c(F)cccc2Cl)noc1C)c1cnccn1 | 23.1% (inactive) | – |
| Cc1cc(=O)oc2c3c(cc(OCC(=O)N[C@H](C(=O)O)c4ccccc4)c12)OC(C)(C)CC3 | -17.6% (inactive) | – |
| CC(=O)Nc1cccc(/C(C)=N/NC(=O)c2c(-c3ccccc3Cl)noc2C)c1 | – | 13 µM (active) |
| CCOc1ccc(NS(=O)(=O)c2ccc(Cl)c(C(=O)N(C)Cc3cccnc3)c2)cc1 | -32.2% (inactive) | – |
| COc1cccc(NC(=O)CC(c2ccc(OC(C)C)cc2)c2ccccc2OC)c1 (stereo not drawn) | – | 11.6 µM (active) |
| CCSc1nnc(NC(=O)Cc2ccccc2OC)s1 | -13.9% (inactive) | – |
| Cc1c(C(=O)NCCN2C(=O)S/C(=C\c3cccs3)C2=O)cccc1[N+](=O)[O-] | -0.412% (inactive) | – |
| CC1CCCN(C(=O)c2cc(-c3ccco3)nc3ccccc23)C1 (stereo not drawn) | -13.8% (inactive) | – |
| CC1=C(C(=O)N(C)C)C(c2ccccc2OC(F)F)NC(=O)N1 (stereo not drawn) | -14.3% (inactive) | – |
| CCC(O)CNc1nc(-n2nc(C)cc2C)nc2sc3c(c12)CC(C)(C)OC3 (stereo not drawn) | – | 10.3 µM (active) |
| Cc1ccc2cc(C)c(N3CCN(c4ccc(F)cc4)CC3)nc2c1 | -3.8% (inactive) | – |
| O=C(NC1CC1)c1ccc(-c2ccccc2)cc1 | – | 11.6 µM (active) |
| C=C(C)CNC(=O)c1ccc(OC2CCN(C(=O)COC)CC2)cc1 | -11.9% (inactive) | – |
| Cc1ccc(NC(=O)C2CC2c2ccccc2)cc1 (stereo not drawn) | 2.36% (inactive) | – |
| COc1cc(=O)n2c(c1C(=O)NC(C)c1ccco1)CCN(Cc1cc(C)cc(C)c1)CC2 (stereo not drawn) | -11.3% (inactive) | – |
| CCc1cccc(C)c1Nc1c(-c2ccc(N(C)C)cc2)nc2ncccn12 | – | 10.3 µM (active) |
| COC(=O)c1ccc(/C=N\n2c(C)nnc2C)cc1 | -0.419% (inactive) | – |
| COc1cc(Br)cc2cc(S(=O)(=O)c3ccccc3)c(=O)oc12 | -2.21% (inactive) | – |
| CN(C)C(=O)N1CCNCC1 | 1.26% (inactive) | – |
| CC(=O)c1cc(C#N)c(SCC(=O)C(C)(C)C)nc1C | – | 3.16 µM (active) |
| CC(=O)C(CC(=O)N1CCCC1)C(=O)Nc1ccc(Cl)cc1 (stereo not drawn) | -8.38% (inactive) | – |
| CC(=O)Nc1ccc2c3c(ccc([N+](=O)[O-])c13)CC2 | 1.18% (inactive) | – |

| SMILES | activity change, negative = growth inhibition | Potency |
| --- | --- | --- |
| Cc1ccc(C(c2sc3nc(C)nn3c2O)N2CCN(c3ccc(F)cc3)CC2)cc1 (stereo not drawn) | -20.8% (inactive) | – |
| CCOC(=O)N1CCN(C(=O)C[C@@H]2C[C@@]3(C(=O)OC)CC(C)(C)CC=C3N(Cc3ccco3)C2=O)CC1 | – | 18.4 µM (active) |
| Cc1ccc(-c2csc(NC(=O)c3cnccn3)n2)cc1C | -9.21% (inactive) | – |
| CCOC(=O)c1ccccc1CN1C(=O)c2ccccc2S1(=O)=O | -23.2% (inactive) | – |
| COCCN1Cc2cccc(C(=O)Nc3ccccc3OC)c2C1=O | -19.1% (inactive) | – |
| COc1ccc(OCC(=O)N2CCOCC2)cc1 | -5.8% (inactive) | – |
| Cc1cccc(NC(=O)CSc2nc3c(c(=O)[nH]2)CCCC3)c1C | -8.26% (inactive) | – |
| COc1ccc(-c2oc3ncnc(NCCCO)c3c2-c2ccc(OC)cc2)cc1 | – | 16.4 µM (active) |
| C[C@@H]1CN([C@H](C)CO)C(=O)c2cc(NC(=O)NC3CCCCC3)ccc2O[C@H]1CN(C)S(C)(=O)=O | 1.34% (inactive) | – |
| COc1ccc(C(=O)CSc2nnc(-c3ccco3)o2)cc1 | -17.3% (inactive) | – |
| Cc1ccc(NC(=O)CN(C)S(=O)(=O)c2cnc[nH]2)cc1C | -7.33% (inactive) | – |
| CC1(C(=O)NS(=O)(=O)c2cccc(F)c2)CCN1C(=O)c1cccc2ccccc12 (stereo not drawn) | -0.531% (inactive) | – |
| COc1ccc(N2C(=O)CC(Nc3ccc(F)cc3)C2=O)c([N+](=O)[O-])c1 (stereo not drawn) | -3.43% (inactive) | – |
| Cc1ccc(NC(=O)Nc2cccnc2)cc1 | 6.11% (inactive) | – |
| O=C(O)c1ccc(COCC(F)(F)F)cc1 | -5.35% (inactive) | – |
| Cc1cccc(N2CC(C(=O)Nc3ccccc3N3CCCC3)CC2=O)c1C (stereo not drawn) | -8.58% (inactive) | – |
| CC(=O)N1c2ccc(S(=O)(=O)N3CCC(C(=O)N4CCN(c5ccccc5)CC4)CC3)cc2CC1C (stereo not drawn) | – | 20.6 µM (active) |
| Clc1ccc(C2CC(c3cccs3)n3ncnc3N2)cc1Cl (stereo not drawn) | -22% (inactive) | – |
| Cc1ccc(C)c(NC(=S)NCC(c2cccnc2)N2CCOCC2)c1 (stereo not drawn) | -12.6% (inactive) | – |
| C=CCc1cc(C)ccc1OCCCn1ccnc1 | -29.9% (inactive) | – |
| COc1ccc(CC(=O)NC2CCSc3ccccc32)cc1OC (stereo not drawn) | -6.31% (inactive) | – |
| CCN(CC)c1ccc(/C=N/NC(=O)CNC(=O)c2cccs2)cc1 | -28% (inactive) | – |
| N=c1c2c(-c3ccccc3)c(-c3ccccc3)n(Cc3ccccc3)c2ncn1CCCO | – | 18.4 µM (active) |
